# Laboratory results from PubChem BioAssay (Tox21).
# “And” between values parts separate entries of the source, which are not always exact repeats. Equal entries are not always repeated. A structure can be active in one record and inactive in another. The source made the active and inactive calls. Where a call stands in place of a potency, no number is given. Unless noted, calls come from the whole dose curve; as a rule, active = well fitted curve in the direction sought with a large enough effect in the repeat runs; inconclusive = weak or mixed curves; inactive = no such curve, though single readings can be large; an effect the other way counts as inactive or inconclusive.
# Key:
# [1] = qHTS assay to identify small molecule antagonists of the thyroid receptor (TR) signaling pathway (AID 743065); conditions: GH3.TRE-Luc, T3-stimulated luciferase inhibition, 23.5 h; series mostly up to 70.3 µM; note: nearly all actives have a fitted effect of over 55% in size; note: potency is the fitted concentration of half-maximal effect
# Outline: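 Antagonism measured as loss of luciferase signal in GH3 cells stably carrying a TRE-luciferase reporter, co-treated with compound and T3 (1 nM final) for 23.5 h at 37 C. Viability was read in the same well by CellTiter-Fluor.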
# [2] = tested on: thyroid hormone receptor (rat, GH3 cells); assay: qHTS assay to identify small molecule agonists of the thyroid receptor (TR) signaling pathway (AID 743066; calls by dose curve); conditions: GH3.TRE-Luc cells, TR agonist luciferase, 24 h; series mostly up to 83.9 µM
# [3] = target: Estrogen receptor (Homo sapiens) (UniProt P03372); assay: qHTS assay to identify small molecule antagonists of the estrogen receptor alpha (ER-alpha) signaling pathway (AID 743069; active = well fitted curve in the direction sought with a large enough effect in the signal ratio in the repeat runs, not every such curve was filed as active; inconclusive = weak or mixed curves, or effect the other way; inactive = no such curve, though single readings can be large or run the other way; the % refers to the signal ratio; note: potency is the fitted concentration of half-maximal effect); conditions: HEK293 ER-alpha-UAS-bla, beta-lactamase ratio, antagonist mode; series mostly up to 69.4 µM
# Estrogen receptor (Homo sapiens), sequence (P03372 whole entry, looked up): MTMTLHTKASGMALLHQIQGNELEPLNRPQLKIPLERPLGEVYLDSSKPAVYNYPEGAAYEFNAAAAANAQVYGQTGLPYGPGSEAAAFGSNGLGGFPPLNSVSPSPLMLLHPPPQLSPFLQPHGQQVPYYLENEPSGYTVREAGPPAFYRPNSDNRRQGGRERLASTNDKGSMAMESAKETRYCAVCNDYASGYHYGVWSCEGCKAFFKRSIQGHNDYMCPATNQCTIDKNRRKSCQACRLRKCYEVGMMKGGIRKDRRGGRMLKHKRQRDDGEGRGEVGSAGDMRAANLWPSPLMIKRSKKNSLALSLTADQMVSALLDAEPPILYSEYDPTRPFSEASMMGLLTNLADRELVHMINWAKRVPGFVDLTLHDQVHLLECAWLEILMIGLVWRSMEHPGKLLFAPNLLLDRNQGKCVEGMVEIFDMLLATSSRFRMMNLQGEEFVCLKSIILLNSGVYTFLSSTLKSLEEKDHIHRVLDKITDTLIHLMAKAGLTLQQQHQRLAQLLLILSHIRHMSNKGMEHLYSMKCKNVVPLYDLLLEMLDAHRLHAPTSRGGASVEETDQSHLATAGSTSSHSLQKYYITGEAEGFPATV
# Outline: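 ER-alpha-UAS-bla GripTite HEK293 line; 2% charcoal-stripped FBS overnight; plated, 4 hr 37C/5% CO2; cpd in DMSO + 17beta-estradiol, 18 hr 37C; LiveBLAzer B/G FRET substrate 2 hr RT; fluorescence intensity.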
# [4] = qHTS assay to identify small molecule antagonists of the estrogen receptor alpha (ER-alpha) signaling pathway - cell viability counter screen (AID 743074; calls by dose curve;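 note: HEK293 cells carrying ER-alpha-UAS-bla reporter stimulated with 17beta-estradiol; nearly all actives have a fitted effect of over 45% in size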); conditions: ERalpha-bla HEK293 viability, CellTiter-Glo luminescence, 18 h; series mostly up to 69.4 µM
# [5] = target: Estrogen receptor (Homo sapiens) (UniProt P03372); assay: qHTS assay to identify small molecule agonists of the estrogen receptor alpha (ER-alpha) signaling pathway (AID 743075; calls by dose curve;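 note: HEK293 GripTite cells with ER-alpha and UAS-driven beta-lactamase reporter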; note: potency is the fitted concentration of half-maximal effect); conditions: HEK293 ER-alpha-UAS-bla, beta-lactamase FRET ratio, 18 h; series mostly up to 70.1 µM
# [6] = target: Estrogen receptor (Homo sapiens) (UniProt P03372); assay: qHTS assay to identify small molecule agonists of the estrogen receptor alpha (ER-alpha) signaling pathway using the BG1 cell line (AID 743079); conditions: BG1Luc4E2 cells, ERE-luciferase agonist, 22 h; series mostly up to 70.3 µM; note: nearly all actives have a fitted effect of over 20% in size; note: potency is the fitted concentration of half-maximal effect
# [7] = qHTS assay to identify small molecule antagonists of the estrogen receptor alpha (ER-alpha) signaling pathway using the BG1 cell line (AID 743080; calls by dose curve;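 note: BG1 cells stimulated with 17beta-estradiol alongside compound; nearly all actives have a fitted effect of over 25% in size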); conditions: BG1Luc4E2 ERE-luciferase antagonist mode, luminescence; series mostly up to 70.3 µM
# Outline: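 Endogenous full-length ER-alpha in BG1-Luc-4E2 cells drives a stably integrated 4×ERE luciferase gene; compounds were tested against 17beta-estradiol over 21.5 h, with luminescence and multiplexed viability fluorescence recorded.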
# [8] = qHTS assay to identify small molecule antagonists of the estrogen receptor alpha (ER-alpha) signaling pathway using the BG1 cell line - cell viability counter screen (AID 743081); conditions: BG1Luc4E2 viability, CellTiter-Fluor, 22 h; series mostly up to 70.3 µM;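 note: compound given together with 17beta-estradiol as the ER stimulus; nearly all actives have a fitted effect of over 45% in size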; note: potency is the fitted concentration of half-maximal effect
# Aromatase (Homo sapiens) = Aromatase (Homo sapiens) (UniProt P11511); assay: qHTS assay to identify aromatase inhibitors (AID 743083); conditions: MCF-7 aro ERE, testosterone-driven ERE luciferase, 24 h; series mostly up to 70.3 µM; note: nearly all actives have a fitted effect of over 55% in size
# Aromatase (Homo sapiens), sequence (P11511 whole entry, looked up): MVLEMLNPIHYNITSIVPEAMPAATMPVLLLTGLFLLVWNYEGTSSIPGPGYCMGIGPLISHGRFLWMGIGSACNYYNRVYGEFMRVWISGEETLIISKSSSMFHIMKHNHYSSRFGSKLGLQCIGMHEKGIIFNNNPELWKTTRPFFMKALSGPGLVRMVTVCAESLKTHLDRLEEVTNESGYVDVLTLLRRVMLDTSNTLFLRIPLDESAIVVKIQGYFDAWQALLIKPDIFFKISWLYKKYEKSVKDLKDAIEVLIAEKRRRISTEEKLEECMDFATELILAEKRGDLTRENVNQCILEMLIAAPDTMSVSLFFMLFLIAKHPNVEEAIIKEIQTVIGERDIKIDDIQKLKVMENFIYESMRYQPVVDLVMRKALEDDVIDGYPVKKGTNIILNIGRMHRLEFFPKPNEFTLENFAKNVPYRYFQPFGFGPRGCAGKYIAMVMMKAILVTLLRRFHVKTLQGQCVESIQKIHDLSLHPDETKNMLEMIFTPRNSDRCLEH
# [9] = qHTS assay to identify aromatase inhibitors - cell viability counter screen (AID 743084); conditions: MCF-7 aro ERE viability, CellTiter-Fluor, 24 h; series mostly up to 70.3 µM;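 note: cells stimulated with testosterone during compound exposure; nearly all actives have a fitted effect of over 55% in size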; note: potency is the fitted concentration of half-maximal effect
# [10] = qHTS assay to identify small molecule that activate the aryl hydrocarbon receptor (AhR) signaling pathway - cell viability counter screen (AID 743086); conditions: HepG2-AhR-luc viability, CellTiter-Fluor, 24 h; series mostly up to 70.3 µM; note: nearly all actives have a fitted effect of over 45% in size; note: potency is the fitted concentration of half-maximal effect
# Outline: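 Cytotoxicity counter screen: CellTiter-Fluor signal (30 min, 37 C) in 4000 HepG2 cells/well carrying the DRE-luciferase reporter, following 24 h compound exposure at 37 C.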
# [11] = target: Peroxisome proliferator-activated receptor gamma (Homo sapiens) (UniProt P37231); assay: qHTS assay to identify small molecule agonists of the peroxisome proliferator-activated receptor gamma (PPARg) signaling pathway (AID 743094; active = well fitted activation curve with a large enough effect in the signal ratio in the repeat runs, not every such curve was filed as active; inconclusive = weak or mixed curves, or effect the other way; inactive = no such curve, though single readings can be large or run the other way; the % refers to the signal ratio); conditions: HEK293H PPARg-UAS-bla, beta-lactamase FRET ratio, 17 h; series mostly up to 57 µM
# Peroxisome proliferator-activated receptor gamma (Homo sapiens), sequence (P37231 whole entry, looked up): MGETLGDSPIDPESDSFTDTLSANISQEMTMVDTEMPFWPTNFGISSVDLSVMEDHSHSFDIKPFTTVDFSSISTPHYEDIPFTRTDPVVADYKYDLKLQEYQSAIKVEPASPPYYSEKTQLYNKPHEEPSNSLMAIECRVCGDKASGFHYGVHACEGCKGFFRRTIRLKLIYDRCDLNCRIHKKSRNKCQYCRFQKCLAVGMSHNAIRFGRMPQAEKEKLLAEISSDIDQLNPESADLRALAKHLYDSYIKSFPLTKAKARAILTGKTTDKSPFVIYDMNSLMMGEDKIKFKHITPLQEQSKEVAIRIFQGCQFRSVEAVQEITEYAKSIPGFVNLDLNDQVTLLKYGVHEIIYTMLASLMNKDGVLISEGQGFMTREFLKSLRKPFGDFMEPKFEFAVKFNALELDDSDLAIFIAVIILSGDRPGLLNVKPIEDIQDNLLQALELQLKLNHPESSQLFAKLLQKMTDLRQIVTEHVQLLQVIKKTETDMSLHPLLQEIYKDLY
# Outline: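 Compounds dissolved in DMSO were added to PPARg UAS-bla HEK293H cells for 17 h at 37C, and reporter expression was quantified by fluorescence intensity after 1 h with LiveBLAzer B/G FRET substrate.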
# [12] = target: Peroxisome proliferator-activated receptor gamma (Homo sapiens) (UniProt P37231); assay: qHTS assay to identify small molecule antagonists of the peroxisome proliferator-activated receptor gamma (PPARg) signaling pathway (AID 743191; calls by dose curve; note: nearly all actives have a fitted effect of over 30% in size); conditions: HEK293H PPARg-UAS-bla, beta-lactamase ratio, antagonist, 17 h; series mostly up to 62.6 µM
# Outline: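 Beta-lactamase reporter under UAS control in HEK293H PPARg-bla cells; compound treatment 17 h at 37C. Read-out: fluorescence intensity after 1 h room-temperature incubation with LiveBLAzer B/G FRET substrate.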
# [13] = qHTS assay to identify small molecule antagonists of the peroxisome proliferator-activated receptor gamma (PPARg) signaling pathway - cell viability counter screen (AID 743194); conditions: PPARg-bla HEK293H viability, CellTiter-Glo luminescence, 17 h, co-treated with 50 nM rosiglitazone; series mostly up to 62.6 µM; note: nearly all actives have a fitted effect of over 55% in size
# Outline: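 Viability was measured as CellTiter-Glo luminescence in GeneBLAzer PPARg UAS-bla HEK293H cells. These cells had been exposed 17 h at 37 C to compounds together with rosiglitazone at 50 nM final, with the beta-lactamase readout taken in the same wells.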
# [14] = qHTS assay for small molecule agonists of the antioxidant response element (ARE) signaling pathway - cell viability counter screen (AID 743203; calls by dose curve; note: nearly all actives have a fitted effect of over 55% in size); conditions: ARE-bla HepG2 viability, CellTiter-Glo luminescence, 16 h; series mostly up to 73.3 µM
# Outline: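 Following 16 hrs of compound treatment at 37C, HepG2 cells with an ARE-controlled beta-lactamase gene were lysed with CellTiter-Glo. Luminescence was read after 30 min at room temperature.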
# [15] = qHTS assay for small molecule activators of the heat shock response signaling pathway - cell viability counter screen (AID 743209); conditions: HSE-bla HeLa viability, CellTiter-Glo luminescence, 5 h; series mostly up to 62.6 µM; note: nearly all actives have a fitted effect of over 50% in size
# Outline: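 Readout: CellTiter-Glo luminescence, 30 min at room temperature. System: HSE-bla HeLa cells, 1500/well, plated overnight. Treatment: compounds in DMSO, 5 h at 37 C.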
# [16] = qHTS assay for small molecule activators of the heat shock response signaling pathway (AID 743210; active = well fitted activation curve with a large enough effect in the signal ratio in the repeat runs, with a control signal flat, not every such curve was filed as active; inconclusive = weak or mixed curves; the % refers to the signal ratio;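 note: HeLa cells with beta-lactamase reporter driven by heat shock elements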); conditions: HeLa HSE-bla reporter, beta-lactamase ratio, 5 h; series mostly up to 62.6 µM
# Outline: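 HeLa HSE-bla cells, overnight plating; cpd in DMSO 5 h, 37 C; LiveBLAzer B/G FRET substrate 2.5 h RT; fluorescence intensity read.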
# [17] = qHTS assay to identify small molecule agonists of the peroxisome proliferator-activated receptor delta (PPARd) signaling pathway - cell viability counter screen (AID 743211); conditions: PPARd-bla HEK293H viability, CellTiter-Glo luminescence, 17 h; series mostly up to 62.6 µM; note: nearly all actives have a fitted effect of over 55% in size
# Outline: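 Viability of GeneBLAzer PPARd UAS-bla HEK293H cells was assessed after 17 h compound incubation at 37C, using CellTiter-Glo reagent added after the reporter read and luminescence recorded 30 min later.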
# [18] = qHTS assay for small molecule agonists of the antioxidant response element (ARE) signaling pathway (AID 743202; active = well fitted activation curve with a large enough effect in the signal ratio in the repeat runs, not every such curve was filed as active; inconclusive = weak or mixed curves, or effect the other way; inactive = no such curve, though single readings can be large or run the other way; the % refers to the signal ratio; note: potency is the fitted concentration of half-maximal effect); conditions: HepG2 ARE-bla reporter, beta-lactamase FRET, 16 h; series mostly up to 73.3 µM
# Outline: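 Quantitative high-throughput format in HepG2 cells bearing an integrated ARE-beta-lactamase reporter. Compound exposure lasted 16 h at 37 C, and fluorescence was read 2 h after adding LiveBLAzer B/G substrate at room temperature.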
# [19] = target: Aryl hydrocarbon receptor (Homo sapiens) (UniProt P35869); assay: qHTS assay to identify small molecule that activate the aryl hydrocarbon receptor (AhR) signaling pathway (AID 743085); conditions: HepG2 AhR-luc (HG2L7.5c1), luciferase, 24 h; series mostly up to 70.3 µM; note: nearly all actives have a fitted effect of over 15% in size; note: potency is the fitted concentration of half-maximal effect;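 for activation: HG2L7.5c1 human HepG2 liver cells with stably integrated DRE-driven firefly reporter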
# Aryl hydrocarbon receptor (Homo sapiens), sequence (P35869 whole entry, looked up): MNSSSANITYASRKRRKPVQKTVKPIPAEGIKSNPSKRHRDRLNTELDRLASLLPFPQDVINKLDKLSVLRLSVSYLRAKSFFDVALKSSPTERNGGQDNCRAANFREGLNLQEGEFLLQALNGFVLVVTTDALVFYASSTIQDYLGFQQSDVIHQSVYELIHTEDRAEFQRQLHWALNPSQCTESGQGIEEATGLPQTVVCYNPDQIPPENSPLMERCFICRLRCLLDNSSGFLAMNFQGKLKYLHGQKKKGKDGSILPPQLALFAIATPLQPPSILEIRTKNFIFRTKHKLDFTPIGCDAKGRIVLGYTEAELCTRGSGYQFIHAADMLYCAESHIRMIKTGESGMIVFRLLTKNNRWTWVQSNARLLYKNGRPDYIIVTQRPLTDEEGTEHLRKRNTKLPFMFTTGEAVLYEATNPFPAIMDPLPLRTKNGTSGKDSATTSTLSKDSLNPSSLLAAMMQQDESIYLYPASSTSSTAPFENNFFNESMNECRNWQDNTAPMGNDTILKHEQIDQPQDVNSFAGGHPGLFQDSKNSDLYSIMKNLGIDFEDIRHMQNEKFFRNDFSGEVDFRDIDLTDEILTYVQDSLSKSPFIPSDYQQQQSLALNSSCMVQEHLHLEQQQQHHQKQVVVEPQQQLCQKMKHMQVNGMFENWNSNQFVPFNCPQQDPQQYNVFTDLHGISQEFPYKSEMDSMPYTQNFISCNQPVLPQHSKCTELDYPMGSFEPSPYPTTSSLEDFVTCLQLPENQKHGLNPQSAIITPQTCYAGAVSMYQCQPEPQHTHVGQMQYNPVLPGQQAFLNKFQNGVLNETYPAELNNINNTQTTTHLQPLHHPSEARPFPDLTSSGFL
# Outline: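 Steps: seed HepG2-AhR-luc cells; allow 5 h at 37C; pin-transfer test compound or vehicle; incubate 24 h at 37C; add viability dye (30 min, 37C) and read fluorescence; add luciferase substrate (30 min, RT) and read luminescence.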
Compound,Potency [1],outcome [2],Potency [3],outcome [4],Potency [5],Potency [6],outcome [7],Potency [8],Potency (Aromatase (Homo sapiens)),Potency [9],Potency [10],outcome [11],outcome [12],outcome [13],Potency [14],outcome [15],outcome [16],outcome [17],Potency [18],Potency [19]
CC(=O)CC(C)(C)O,inactive,inactive,inactive,inactive,inactive,inactive,inactive,inactive,inactive,inactive,inactive,inactive,inactive,inactive,inactive,inactive,inactive,inactive,,
COCCCN,inactive,inactive,inactive,inactive,inactive,inactive,inactive,inactive,inactive,inactive,inactive,inactive,,inactive,inactive,inactive,inactive,inactive,inactive,
NCCN1CCNCC1,inactive,inactive,inactive,,inactive,inactive,inactive,inactive,inactive,inactive,inactive,inactive,inactive,inactive,,inactive,inactive,inactive,inactive,inactive
O=S(=O)(O)c1ccc(N=Nc2c(O)ccc3cc(S(=O)(=O)O)ccc23)cc1,inactive,inactive,inactive,inactive,inactive,inactive,inactive,27.4 µM (active) and 27.3 µM (active),inactive,15.4 µM (active) and 19.3 µM (active),13.7 µM (active) and 8.63 µM (active),,,inactive,inactive,inactive,inactive,inactive,,inactive
Nc1ccc(Cl)c(N)c1,inactive,inactive,,inactive,inactive,inactive,inactive,inactive,inactive,inactive,inactive,,,inactive,inactive,inactive,inactive,inactive,,19.4 µM (active) and 7.7 µM (active)
CCCCOC(=O)c1ccc(N)cc1,21.1 µM (active) and 21.4 µM (active),inactive,24.2 µM [inconclusive] (active),inactive,inactive,23.7 µM (active) and 33.9 µM (active),,inactive,inactive,inactive,inactive,,,inactive,,inactive,inactive,inactive,,23.7 µM (active)
O=C(O)c1ccccc1C(=O)O,inactive,inactive,inactive,inactive,inactive,inactive,inactive,inactive,inactive,inactive,inactive,,,inactive,,inactive,inactive,inactive,,
C=CC(=O)OCCC(=O)O,inactive,inactive,inactive,inactive,inactive,inactive,,inactive,inactive,inactive,inactive,inactive,inactive,inactive,,inactive,inactive,inactive,9.69 µM (active),inactive
NCCCCCCN,inactive,inactive,,inactive,,,,inactive,inactive,inactive,inactive,inactive,inactive,inactive,inactive,inactive,inactive,inactive,inactive,inactive
CNC(=O)Oc1ccc2c(c1)[C@]1(C)CCN(C)[C@@H]1N2C,inactive,inactive,inactive,inactive,inactive,inactive,inactive,inactive,inactive,inactive,inactive,inactive,inactive,inactive,,inactive,inactive,inactive,inactive,
CC(C)CC(C)O (stereo not drawn),inactive,inactive,inactive,inactive,inactive,inactive,inactive,inactive,inactive,inactive,inactive,,inactive,inactive,inactive,inactive,inactive,inactive,,inactive
NCCNCCN,inactive,inactive,,inactive,,,,inactive,inactive,inactive,inactive,inactive,inactive,inactive,inactive,inactive,inactive,inactive,inactive,inactive
COc1ccc([N+](=O)[O-])cc1N,inactive,inactive,inactive,inactive,inactive,inactive,inactive,inactive,inactive,inactive,inactive,,inactive,inactive,,inactive,inactive,inactive,inactive,
CCNc1ccccc1,inactive,inactive,,inactive,,,,inactive,inactive,inactive,inactive,inactive,inactive,inactive,inactive,inactive,inactive,inactive,inactive,inactive
CC(=O)c1ccc(O)cc1,inactive,inactive,,inactive,inactive,inactive,inactive,inactive,inactive,inactive,inactive,inactive,inactive,inactive,,inactive,inactive,inactive,,inactive
Nc1nc(N)nc(-c2ccccc2)n1,inactive,inactive,inactive,inactive,inactive,inactive and 34.4 µM (active),inactive,inactive,inactive,inactive,inactive,inactive,inactive,inactive,inactive,inactive,inactive,inactive,inactive,
CC(C)=CCl,inactive,inactive,inactive,,49.6 µM [inconclusive] (active) and inactive,17.4 µM (active) and inactive,inactive,inactive,inactive,inactive,inactive,,,inactive,,inactive,inactive,inactive,inactive,inactive
